# Compound activity from PubChem BioAssay.
# A selection: hits, their analogues and other compounds. The true share with any hit is near 8%.
# HCMV antiviral: blocks human cytomegalovirus replication; HFF cells, HCMV-luciferase reporter, 72 h; active compounds read low; activity change, negative = inhibition, % at 57.5 µM; actives 4.5% (n = 410,000); AID 1259415; in the data active = activity change below about -60%; inconclusive = no clear call, values can overlap the other calls; inactive = above about -39%; note: % is set by controls: 0 for no effect and ±100 for the full control effect
#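 After 16 h attachment at 37C, HFF cells received test compound and HCMV-luciferase (1 PFU/cell); reporter luminescence read 72 h later, data normalized against buffer-only and known inhibitor Salinomycin.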
# LASV entry inh: Lassa virus entry inhibition. Lassa virus pseudotype entry inhibition, cell reporter. Potency, µM (top dose mostly 37.9 µM), for the others: top-dose activity change, negative = inhibition, most hits filed as inhibitors. actives 1.2% (n = 300,000); calls by dose curve; tested in HEK293 cells; note: potency is the fitted concentration of half-maximal effect; % is set by controls: 0 for no effect and ±100 for the full control effect; nearly all actives have a fitted effect of over 50% in size
# Marburg entry inh: blocks Marburg virus binding to or entry into cells | Marburg virus pseudotyped entry inhibition, cell reporter | Potency, µM (highest dose often 37.8 µM), inactives show at the top dose activity change, negative = inhibition, actives largely listed as inhibitors | actives 1.8% (n = 300,000) | AID 540276; calls by dose curve; tested in HEK293 cells; note: potency is the fitted concentration of half-maximal effect; % is set by controls: 0 for no effect and ±100 for the full control effect
# FMDV antiviral: foot and mouth disease virus antiviral activity; FMDV antiviral cell-based qHTS; Potency, µM (titrated, usually from 57.9 µM), for the others: at the top dose activity change, negative = inhibition, hits mostly inhibitors; actives 1.2% (n = 410,000); calls by dose curve; tested in HEK293T cells; note: read-out not given here; potency is the fitted concentration of half-maximal effect; % is set by controls: 0 for no effect and ±100 for the full control effect; nearly all actives have a fitted effect of over 45% in size
# HCV inh: inhibitors of hepatitis C virus infection; AID 651820; actives 3.4% (n = 340,000); Huh7.5.1 HCVcc-Cre infection, luciferase reporter, 44 h; Potency, µM (doses to about 41.8 µM), for inactives: at the top dose activity change, negative = inhibition, usual class: inhibitors; active = well fitted inhibition curve with a large enough effect; inconclusive = small, poorly fitted or top-dose-only effect, or another doubt; inactive = no such curve, though single readings can be large or run the other way; note: potency is the fitted concentration of half-maximal effect; % is set by controls: 0 for no effect and ±100 for the full control effect
#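 Luciferase read-out (15 sec integration) after a 15 min room-temperature substrate step quantifies HCVcc-Cre infection. Cells, 1,000 per well, had compound added 4 h post-plating, then virus at ~0.5 moi, and were cultured 44 h.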
# SARS PLpro yeast: SARS-CoV PLP inhibition in yeast. S. cerevisiae expressing SARS-CoV PLpro, growth rescue. Potency, µM (series often up to 32.9 µM), for inactives: top-dose activity, positive = growth rescue, most hits filed as activators. actives 0.19% (n = 330,000). AID 485353; calls by dose curve; note: potency is the fitted concentration of half-maximal effect; 0% is about no effect; nearly all actives have a fitted effect of over 55% in size
# * hit, by the source's call; ? = inconclusive; . = no result given; [ ] = remark or other dose.
SMILES,HCMV antiviral,LASV entry inh,Marburg entry inh,FMDV antiviral,HCV inh,SARS PLpro yeast
COc1ccc(Cl)cc1C(=O)Nc1ccc2c(c1)OCO2,260,9%,28%,15%,11µM*,-14%
COc1cc(/C=C2\SC(=O)NC2=O)ccc1Oc1ccc([N+](=O)[O-])cn1,-60*,-1%,7%[46.1 µM],-18%,6%,-1%
O=C(Nc1cccc2ncccc12)c1ccc(OCc2ccccc2)cc1,?,.,.,?,16µM*,13%
Oc1ccc(CNc2ccccc2)c2cccnc12,.,?,?,?,?,10µM*
CCc1ccc(N2CC(C(=O)Nc3cc(C)on3)CC2=O)cc1 (centres undefined),32,-6%,5%,25%,15%,0%
COc1ccc(-n2cc(-c3ccc4c(c3)OCO4)n(CC(=O)Nc3cccc(C)c3)c2=O)cc1,22,-27%[46.1 µM],-11%[46.1 µM],-4%,.,.
COc1ccc(-c2csc(Nc3ccc(C)cn3)n2)cc1,-20,5%,-6%[46.1 µM],-13%,?,1%
COc1ccc(/C=C/C(=O)OCC(=O)Nc2ccc(S(N)(=O)=O)cc2)cc1OC,33,.,.,-11%,4%,1%
COc1ccc(C)cc1N/C(N)=N/c1nc(C)cc(C)n1,?,-19%,?,-9%,?,-1%
O=c1[nH]c(=O)n(-c2ccccc2)c2c1C(C(F)(F)F)(C(F)(F)F)N=C(CCC1CCCCC1)N2,-10,11µM*,?,25µM*,?,16%
Cc1cccc(Cn2c(=O)c3c(nc4n3CCCN4Cc3ccccc3)n(C)c2=O)c1,-29,-32%,?,?,11µM*,2%
Cc1ccccc1OCC(=O)Nc1ccc(S(=O)(=O)N(Cc2ccccc2)c2ccccc2)cc1,2,1%[46.1 µM],?,-7%,.,.
CCOc1ccc(N(C)S(=O)(=O)c2cc(-c3cc(C)no3)ccc2C(C)C)cc1,?,.,.,-26%,?,1%
CCOC(=O)C1=CNS(=O)(=O)NC1c1cccc(O)c1 (centres undefined),-9,.,.,0%,-7%[8.37 µM],19%
CCOc1ccccc1-c1cc(C(=O)N/N=C/c2cccnc2)c2ccccc2n1,-6,?,5.6µM*,-14%,-18%,.
CCCCn1c(N)c(C(=O)OCC2CCCO2)c2nc3ccccc3nc21 (centres undefined),-14,-20%,-8%,-28%,?,-9%
Cc1oc(-c2cccc(NC(=O)c3ccccn3)c2)nc1CNC(=O)c1cc(F)c(F)cc1F,.,.,.,29%,.,.
COc1cc(/C=C2/SC(N)=NC2=O)ccc1Oc1ccc([N+](=O)[O-])cc1[N+](=O)[O-],-70*,?,?,-24%,10%,-14%
O=C(Cc1ccc(-n2c(=O)c3sccc3n(CC(=O)Nc3ccccc3F)c2=O)cc1)NCc1ccco1,-60*,.,.,10%,19%,1%
CCn1cc(S(=O)(=O)c2cccc(Cl)c2)c(=O)c2cc(F)c(N3CCC(C)CC3)cc21,-25,15%[46.1 µM],.,26%,.,.
COc1ccc(OC)c(CNc2nc3ccccc3n2CCN2CCCCC2)c1,-30,-11%,?,-10%,11µM*,7%
CC(C)c1cccc(-c2csc(C(C)(O)c3ccc(F)c(F)c3)n2)c1 (centres undefined),-77*,.,.,1%,.,.
CCOc1ccc(-c2nc(CSCC(=O)NC3CCN(Cc4ccccc4)CC3)c(C)o2)cc1,-94*,.,.,?,.,.
O=[N+]([O-])c1cccc(NC(=S)Nc2nc(-c3ccccc3Cl)cs2)c1,.,?,?,-19%,8.9µM*,-7%
Cc1cc(C)c(C#N)c(Sc2nc(C)c([N+](=O)[O-])c(C)c2C#N)n1,-38,.,.,22µM*,.,.
SMILES,HCMV antiviral,LASV entry inh,Marburg entry inh,FMDV antiviral,HCV inh,SARS PLpro yeast
CC(C)(C)c1ccc(C2CC2C(=O)N/N=C\c2ccc[nH]2)cc1 (centres undefined),-100*,?,?,-19%,0.56µM*,-3%
O=C(CCCN1C(=O)S/C(=C\C=C\c2ccccc2)C1=O)Nc1ccc(O)cc1,-37,?,?,-3%,13µM*,2%
O=C(NCCCn1ccnc1)c1cc(-c2ccc(Cl)cc2)nc2ccccc12,20,-13%,5%,-26%,11µM*,-11%
[O-]/C(=C(\C(=S)Nc1ccc(SC(F)F)cc1)[n+]1ccccc1)c1cc(Cl)ccc1Cl,-61*,?,?,-10%,?,-4%
COc1ccccc1-c1nnc(SCC(=O)Nc2nc(-c3ccccc3)cs2)n1C,-25,23µM*,23µM*,32µM*,?,26%
O=[N+]([O-])c1nn(-c2ccccc2)n(O)c1=NC1CCN(Cc2ccccc2)CC1,?,?,?,-18%,2µM*,-1%
FC(F)(F)c1ccccc1-c1ccc2ncnc(NC3CCNCC3)c2c1,.,.,.,-14%,.,.
Cc1ccccc1NC(=O)CCC(=O)N1CCSc2ccccc21,-19,-5%[46.1 µM],.,-10%,.,.
Cc1cc(CNC(=O)c2cnn(-c3ncc4c(n3)-c3ccccc3CC4)c2C2CC2)on1,.,.,.,25%,.,.
N#Cc1ccc(CN2CCN(C(=O)CN3C(=O)NC4(CCCC4)C3=O)CC2)cc1,-38,-29%,4%,?,?,0%
CCc1cccc(C)c1NC(=S)NCc1ccc2c(c1)cc(C)n2C,-91*,?,?,-13%,?,-10%
COc1cccc(NC(=O)N2CCC(n3nnc4ccccc43)CC2)c1,22,8%[46.1 µM],-25%[46.1 µM],14%,-8%,-1%
CNC(=O)c1ccsc1NC(=O)C1CCCN1S(=O)(=O)c1cccs1 (centres undefined),.,-1%,4%[46.1 µM],-26%,2%,6%
CCC(C(=O)Nc1cc(C)ccc1OC)n1nnc(C(=O)OC)c1C(=O)OC (centres undefined),7,26%[46.1 µM],3%[46.1 µM],-8%,.,.
COC(=O)Cc1ccc(NC(=O)c2ccccc2Br)cc1,-32,-10%,?,33%,10%,-1%
O=C(CSc1nncn1-c1ccccc1)Nc1cccc(S(=O)(=O)N2CCCCC2)c1,19,1%,-2%,.,13%,11%
COc1ccc(-c2nn(-c3ccccc3)cc2C(=O)NCC(c2cccs2)N2CCOCC2)cc1 (centres undefined),-38,-16%,?,-7%,?,0%
COc1ccc(-c2cc(C(F)(F)F)n3nc(C(=O)NCCCN4CCOCC4)cc3n2)cc1,-21,-6%,12%[46.1 µM],-21%,11µM*,0%
CC(C)CC1c2[nH]c3ccccc3c2CCN1CCCn1cccn1 (centres undefined),-12,11µM*,4.5µM*,-20%,-7%,0%
Cc1ccc(C(C(=O)NC2CCCCC2)N(CC2CCCO2)C(=O)CCCC(=O)Nc2ccccn2)cc1 (centres undefined),-71*,?,-24%[46.1 µM],4%,-13%,-1%
CCc1nn(CC(=O)NCc2ccccc2)c(=O)c2cccn12,-1,11µM*,?,-6%,.,.
COc1ccccc1-c1csc2ncnc(Sc3nnnn3C)c12,-74*,.,.,?,.,-1%
C=C1CCC2C(CC2(C)C)C(=C)CC/C1=N/O (centres undefined),.,.,.,6%,.,.
